The results in this text go back to PubChem BioAssay (Tox21).

Assay [1] can be described thus: qHTS assay to identify small molecule antagonists of the estrogen related receptor (ERR) signaling pathway - cell viability counter screen (AID 1224818).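 Also: viability measured after 17.5 h of compound exposure.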 The method in brief: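 Quantitative high-throughput viability counter screen in ERR cells. Compounds (DMSO) incubated 17.5 h at 37 C; read-out was CellTiter-Fluor fluorescence.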
(In general: In qHTS, concentration-response curves come from the screen itself.)

The nature of assay [2]: qHTS assay to identify small molecule antagonists of the estrogen related receptor (ERR) signaling pathway (AID 1224819; also: nearly all actives have a fitted effect of over 50% in size). In short, it runs like this: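 ERR reporter cell line (NTP) plated at 2,000 cells/well, settled 6 h at 37C/5% CO2, then exposed to LOPAC compounds for 18 h at 37C. One-Glo luciferase luminescence read after 30 min at room temperature.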
Assay [3] is described as follows: qHTS assay to identify small molecule agonists of the estrogen related receptor (ERR) signaling pathway (AID 1224820). The method in brief:
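After 6 h plating (2,000 cells/well) and 18 h compound treatment at 37 C, ERR cells were lysed with One-Glo and luminescence read after 30 min at room temperature.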

For assay [4], the system named is estrogen-related receptor alpha (ERRalpha) with PGC-1alpha coactivator, human. Description: qHTS assay to identify small molecule antagonists of the estrogen related receptor signaling pathway with the pleiotropic PPARgamma coactivator (PGC) (AID 1224821; calls by dose curve; also: nearly all actives have a fitted effect of over 50% in size). The method in brief: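 Luminescence from One-Glo luciferase reagent (30 min, room temperature) measured after 18 h compound treatment at 37 °C. Cells carry the PGC/ERR reporter and were seeded 6 h prior to dosing.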

Assay [5] in a line: qHTS assay to identify small molecule antagonists of the estrogen related receptor signaling pathway with the pleiotropic PPARgamma coactivator (PGC) cell viability counter screen (AID 1224822). The method in brief:
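Cytotoxicity in the PGC/ERR cell line is assessed with CellTiter-Fluor, read as fluorescence intensity 30 min after reagent addition, following 17.5 h compound treatment at 37 C.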

Assay [6] can be described thus: qHTS assay to identify small molecule agonists of the estrogen related receptor signaling pathway with the pleiotropic PPARgamma coactivator (PGC) (AID 1224823). In short, it runs like this:
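Luminescence from One-Glo reagent (30 min, room temperature) was read after 18 h compound treatment at 37 C of PGC/ERR cells plated 6 h beforehand; compounds delivered in DMSO by pin tool.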

Inconclusive results are not listed. Activity calls are given as the source filed them. Unless noted, calls follow the shape of the dose curve; as a rule, active = well fitted curve in the direction sought with a large enough effect in the repeat runs; inconclusive = weak or mixed curves; inactive = no such curve, though single readings can be large; an effect the other way counts as inactive or inconclusive.
Potency is read from the fitted curve at half-maximal effect.

Regarding `CN(C)C(=O)/N=N/C(=O)N(C)C`, the Potency result in assay [1], in assay [2], in assay [3], in assay [4], in assay [5] and in assay [6] was “inactive” each time.

For `O=C(/C=C/c1ccc(O)cc1)c1ccc(O)cc1O`, the Potency entry in assay [1], in assay [2], in assay [3], in assay [4], in assay [5] and in assay [6] was “inactive” in each case.

On to `CCNC(=O)[C@H]1O[C@@H](n2cnc3c(N)nc(NCCc4ccc(CCC(=O)O)cc4)nc32)[C@H](O)C1O` (stereo not given in full), for which the Potency result in assay [1], in assay [2], in assay [3], in assay [4] and in assay [5] was “inactive” throughout. Besides, in assay [6], the Potency is 1.28 µM (active).

Take `COc1cc2c(CCNC(C)=O)c[nH]c2cc1Cl`: the Potency result in assay [1], in assay [2], in assay [3], in assay [4], in assay [5] and in assay [6] was “inactive” throughout.

`O=C1NC(=O)/C(=C/c2ccc(-c3ccc(F)cc3O)o2)S1`: the Potency entry in assay [1], in assay [2], in assay [3], in assay [4], in assay [5] and in assay [6] was “inactive” throughout.

For the compound `Cn1cc(C2=C(c3ccc(Cl)cc3Cl)C(=O)NC2=O)c2ccccc21`, the Potency result in assay [1], in assay [3], in assay [4], in assay [5] and in assay [6] was “inactive” in each case. For the same compound, the Potency in assay [2] was 21.1 µM (active).

Turning to `N[C@@H](Cc1ccc(O)c(I)c1)C(=O)O`, the Potency result in assay [1], in assay [2], in assay [3], in assay [4], in assay [5] and in assay [6] was “inactive” each time.

In the case of `CCn1c(=O)[nH]c2cc(Cl)c(Cl)cc21`, the Potency result in assay [1], in assay [2], in assay [3], in assay [4], in assay [5] and in assay [6] was “inactive” throughout.

Regarding `C=C1C[C@@]23CC[C@H]4[C@@](C)(CCC[C@@]4(C)C(=O)O)[C@@H]2CC[C@]1(O)C3`, the Potency result in assay [1], in assay [2], in assay [3], in assay [4], in assay [5] and in assay [6] was “inactive” each time.

Take `Nc1nc(N)c2nc(CNc3ccc(C(=O)NC(CCC(=O)O)C(=O)O)cc3)cnc2n1` (stereo not given): the Potency entry in assay [1], in assay [3], in assay [5] and in assay [6] was “inactive” throughout. Moreover, the Potency in assay [2] was 0.0438 µM (active); in assay [4], 0.0619 µM (active).

As for `CN1CCc2ccccc2Cc2[nH]c3ccccc3c2CC1`, the Potency entry in assay [1], in assay [2], in assay [3], in assay [4], in assay [5] and in assay [6] was “inactive” throughout.

Turning to `Nc1cc(Cl)c(NC2=NCCN2)c(Cl)c1`, the Potency result in assay [1], in assay [2], in assay [3], in assay [4], in assay [5] and in assay [6] was “inactive” each time.

For `O=C(O)C1=CCCNC1`, the Potency result in assay [1], in assay [2], in assay [3], in assay [4], in assay [5] and in assay [6] was “inactive” throughout.

Consider `CC(C)C[C@H](NC(=O)C1OC1C(=O)O)C(=O)NCCCCN=C(N)N` (stereo not given in full), for which the Potency result in assay [1], in assay [2], in assay [3], in assay [4], in assay [5] and in assay [6] was “inactive” each time.

As for `N[C@@H](CCCC(=O)O)C(=O)O`, the Potency result in assay [1], in assay [2], in assay [3], in assay [4], in assay [5] and in assay [6] was “inactive” each time.

`Cc1ccc2c(c1)C(N1CCN(C)CC1)=Nc1cccnc1N2`: the Potency result in assay [1], in assay [2], in assay [3], in assay [4], in assay [5] and in assay [6] was “inactive” each time.

Turning to `C#CCn1c(=O)c2c(ncn2C)n(C)c1=O`, the Potency result in assay [1], in assay [2], in assay [3], in assay [4], in assay [5] and in assay [6] was “inactive” each time.

As for `COc1cc(C(O)CO)ccc1OS(=O)(=O)O` (stereo not given), the Potency result in assay [1], in assay [2], in assay [3], in assay [4], in assay [5] and in assay [6] was “inactive” in each case.

Regarding `N=c1ccn2c(n1)O[C@H]1C(O)[C@@H](CO)O[C@H]12` (stereo not given in full), the Potency result in assay [1], in assay [2], in assay [3], in assay [4], in assay [5] and in assay [6] was “inactive” throughout.

Take `O=c1onc2cnc3ccccc3n12`: the Potency result in assay [1], in assay [2], in assay [3], in assay [4], in assay [5] and in assay [6] was “inactive” throughout.

For the compound `COc1ccc2c(c1)c(CC(=O)O)c(C)n2Cc1ccc(Cl)cc1`, the Potency entry in assay [1], in assay [2], in assay [3], in assay [4], in assay [5] and in assay [6] was “inactive” each time.

With `CC(=O)O[C@H]1C[C@@H]2CC[C@@H]3[C@H](CC[C@@]4(C)[C@H]3C[C@H]([N+]3(C)CCCCC3)[C@@H]4OC(C)=O)[C@@]2(C)C[C@@H]1[N+]1(C)CCCCC1`, the Potency entry in assay [1], in assay [2], in assay [3], in assay [4], in assay [5] and in assay [6] was “inactive” each time.

In the case of `CNc1cc(NS(=O)(=O)c2ccc(N)cc2)nc(NC)n1`, the Potency result in assay [1], in assay [2], in assay [3], in assay [4], in assay [5] and in assay [6] was “inactive” throughout.

In the case of `COC1(C2=NCCN2)COc2ccccc2O1` (stereo not given), the Potency entry in assay [1], in assay [2], in assay [3], in assay [4], in assay [5] and in assay [6] was “inactive” throughout.

In the case of `N[C@H](C(=O)O)[C@H]1C[C@@H]1C(=O)O`, the Potency result in assay [1], in assay [2], in assay [3], in assay [4], in assay [5] and in assay [6] was “inactive” throughout.

On to `Nc1ccc(CCNc2ncnc3c2ncn3C2OC(CO)C(O)C2O)cc1` (stereo not given), for which the Potency result in assay [1], in assay [2], in assay [3], in assay [4] and in assay [5] was “inactive” throughout. The Potency in assay [6] was 12.3 µM (active).

With `CC(N)=NCCCC[C@@H](N)C(=O)O`, the Potency result in assay [1], in assay [2], in assay [3], in assay [4], in assay [5] and in assay [6] was “inactive” each time.

For `O=C(N[C@@H](Cc1ccccc1)C(=O)CCl)OCc1ccccc1`, the Potency is 19.6 µM (active) in assay [1], 21.1 µM (active) in assay [2], 16.8 µM (active) in assay [4] and 16.8 µM (active) in assay [5]. The Potency entry in assay [3] and in assay [6] was “inactive” throughout.

For `CSC(N)=NCCC[C@H](N)C(=O)O`, the Potency result in assay [1], in assay [2], in assay [3], in assay [4], in assay [5] and in assay [6] was “inactive” each time.

Turning to `Nc1ccc(-c2ccc3ccccc3n2)cc1`, the Potency entry in assay [1], in assay [2], in assay [4] and in assay [5] was “inactive” in each case. Besides, the Potency is 2.46 µM (active) in assay [3] and 1.96 µM (active) in assay [6].
